# Counter-ions that a name gives are not always drawn. ± gives the standard deviation of the averaged measurements.
# Legend:
# [1] = tested on: Saccharomyces cerevisiae BY4741 SeMeCo community; assay: mean cell size (pixel area) (pixels); higher = larger cells; conditions: 10 µM; 24 h; SM minimal medium
# Method in brief: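 For 24 h, 70 µl of yeast culture diluted to OD600 = 0.3 from an overnight preculture at OD600 = 1.0 was kept in SM medium in 384-well plates acoustically predosed with drug, final 10 µM. The strain was Saccharomyces cerevisiae BY4741 forming a fluorescent community of four plasmids, each complementing one auxotrophy and carrying a fluorescent marker. Automated confocal microscopy of paraformaldehyde-fixed cells, analysed in Harmony, provided mean cell pixel area per well, which was averaged over 3 replicates. Same SeMeCo high-content imaging drug screen: Selleck FDA-approved drugs at 10 µM, 24 h in SM medium, 384-well plates, 3 replicates.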
# [2] = tested on: Saccharomyces cerevisiae BY4741 SeMeCo community; assay: z-score of prototroph abundance vs DMSO median; higher = larger share of this subpopulation than in DMSO controls; conditions: 10 µM; 24 h; SM minimal medium; subpopulation (auxotrophy): Prototroph
# Method in brief: (§1)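 Four plasmids, each restoring a single auxotrophy and encoding a distinct fluorescent protein, were carried by a Saccharomyces cerevisiae BY4741 community. After overnight growth to OD600 1.0 and dilution to 0.3, 70 µl per well was grown for 24 h in minimal SM medium on 384-well plates acoustically predosed with library drugs at 10 µM final. Following paraformaldehyde fixation, automated confocal microscopy was used, with single-auxotroph fluorescent strains defining thresholds and autofluorescence correction. Subpopulation abundance was then scored as a z-score against the vehicle-well median.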
# [3] = tested on: Saccharomyces cerevisiae BY4741 SeMeCo community; assay: z-score of subpopulation abundance vs DMSO median, subpopulation auxotrophic for M; higher = larger share of this subpopulation than in DMSO controls; conditions: 10 µM; 24 h; SM minimal medium; subpopulation (auxotrophy): M
# Method in brief: as §1
# [4] = tested on: Saccharomyces cerevisiae BY4741 SeMeCo community; assay: z-score of subpopulation abundance vs DMSO median, subpopulation auxotrophic for L; higher = larger share of this subpopulation than in DMSO controls; conditions: 10 µM; 24 h; SM minimal medium; subpopulation (auxotrophy): L
# Method in brief: as §1
# [5] = tested on: Saccharomyces cerevisiae BY4741 SeMeCo community; assay: z-score of subpopulation abundance vs DMSO median, subpopulation auxotrophic for U; higher = larger share of this subpopulation than in DMSO controls; conditions: 10 µM; 24 h; SM minimal medium; subpopulation (auxotrophy): U
# Method in brief: as §1
# [6] = tested on: Saccharomyces cerevisiae BY4741 SeMeCo community; assay: z-score of subpopulation abundance vs DMSO median, subpopulation auxotrophic for LU; higher = larger share of this subpopulation than in DMSO controls; conditions: 10 µM; 24 h; SM minimal medium; subpopulation (auxotrophy): LU
# Method in brief: as §1
# [7] = tested on: Saccharomyces cerevisiae BY4741 SeMeCo community; assay: z-score of subpopulation abundance vs DMSO median, subpopulation auxotrophic for HM; higher = larger share of this subpopulation than in DMSO controls; conditions: 10 µM; 24 h; SM minimal medium; subpopulation (auxotrophy): HM
# Method in brief: as §1
# [8] = tested on: Saccharomyces cerevisiae BY4741 SeMeCo community; assay: z-score of subpopulation abundance vs DMSO median, subpopulation auxotrophic for HL; higher = larger share of this subpopulation than in DMSO controls; conditions: 10 µM; 24 h; SM minimal medium; subpopulation (auxotrophy): HL
# Method in brief: as §1
# [9] = tested on: Saccharomyces cerevisiae BY4741 SeMeCo community; assay: z-score of subpopulation abundance vs DMSO median, subpopulation auxotrophic for HLU; higher = larger share of this subpopulation than in DMSO controls; conditions: 10 µM; 24 h; SM minimal medium; subpopulation (auxotrophy): HLU
# Method in brief: as §1
# [10] = tested on: Saccharomyces cerevisiae BY4741 SeMeCo community; assay: z-score of subpopulation abundance vs DMSO median, subpopulation auxotrophic for HLM; higher = larger share of this subpopulation than in DMSO controls; conditions: 10 µM; 24 h; SM minimal medium; subpopulation (auxotrophy): HLM
# Method in brief: as §1
# [11] = tested on: Saccharomyces cerevisiae BY4741 SeMeCo community; assay: z-score of subpopulation abundance vs DMSO median, subpopulation auxotrophic for HUM; higher = larger share of this subpopulation than in DMSO controls; conditions: 10 µM; 24 h; SM minimal medium; subpopulation (auxotrophy): HUM
# Method in brief: as §1
# [12] = tested on: Saccharomyces cerevisiae BY4741 SeMeCo community; assay: z-score of subpopulation abundance vs DMSO median, subpopulation auxotrophic for LUM; higher = larger share of this subpopulation than in DMSO controls; conditions: 10 µM; 24 h; SM minimal medium; subpopulation (auxotrophy): LUM
# Method in brief: as §1
# [13] = tested on: Saccharomyces cerevisiae BY4741 SeMeCo community; assay: z-score of subpopulation abundance vs DMSO median, subpopulation auxotrophic for HLUM; higher = larger share of this subpopulation than in DMSO controls; conditions: 10 µM; 24 h; SM minimal medium; subpopulation (auxotrophy): HLUM
# Method in brief: as §1
# [14] = tested on: Saccharomyces cerevisiae BY4741 SeMeCo community; assay: z-score of subpopulation abundance vs DMSO median, subpopulation auxotrophic for HU; higher = larger share of this subpopulation than in DMSO controls; conditions: 10 µM; 24 h; SM minimal medium; subpopulation (auxotrophy): HU
# Method in brief: as §1
# [15] = tested on: Saccharomyces cerevisiae BY4741 SeMeCo community; assay: z-score of subpopulation abundance vs DMSO median, subpopulation auxotrophic for H; higher = larger share of this subpopulation than in DMSO controls; conditions: 10 µM; 24 h; SM minimal medium; subpopulation (auxotrophy): H
# Method in brief: as §1
# [16] = tested on: Saccharomyces cerevisiae BY4741 SeMeCo community; assay: z-score of subpopulation abundance vs DMSO median, subpopulation auxotrophic for UM; higher = larger share of this subpopulation than in DMSO controls; conditions: 10 µM; 24 h; SM minimal medium; subpopulation (auxotrophy): UM
# Method in brief: as §1
# [17] = tested on: Saccharomyces cerevisiae BY4741 SeMeCo community; assay: z-score of subpopulation abundance vs DMSO median, subpopulation auxotrophic for LM; higher = larger share of this subpopulation than in DMSO controls; conditions: 10 µM; 24 h; SM minimal medium; subpopulation (auxotrophy): LM
# Method in brief: as §1
SMILES,mean cell size [1],z-score of prototroph abundance [2],z-score of subpopulation abundance [3],z-score of subpopulation abundance [4],z-score of subpopulation abundance [5],z-score of subpopulation abundance [6],z-score of subpopulation abundance [7],z-score of subpopulation abundance [8],z-score of subpopulation abundance [9],z-score of subpopulation abundance [10],z-score of subpopulation abundance [11],z-score of subpopulation abundance [12],z-score of subpopulation abundance [13],z-score of subpopulation abundance [14],z-score of subpopulation abundance [15],z-score of subpopulation abundance [16],z-score of subpopulation abundance [17]
NCc1ccccc1CC(=O)N[C@@H]1C(=O)N2C(C(=O)O)=C(CSc3nnnn3CC(=O)O)CS[C@H]12 [Ceforanide],12.09 ± 0.042,-0.53,-0.21,2.29,-0.98,0.89,1.01,2.92,0.38,0.46,0.56,2.06,1.14,,,,
C/C=C\c1ccc(O)c(OC)c1 [Isoeugenol],12.02 ± 0.031,-0.36,0.59,0.4,0.4,-0.07,,,0.2,-0.07,0.5,0.33,0.03,-0.46,,,
C=CCCCCCCCCC(=O)[O-].C=CCCCCCCCCC(=O)[O-].[Zn+2] [Zinc Undecylenate],11.6 ± 0.15,2.41,-3.83,-1.01,,-1.37,-2.65,-0.05,3.75,-0.76,-0.02,-0.54,3.48,2.38,-1.44,-2.31,
COc1cc(N)c(Cl)cc1C(=O)NC1CCN(CCCOc2ccc(F)cc2)CC1OC (centres undefined) [Cisapride hydrate],12.52 ± 0.044,-0.46,0.32,-0.75,,0.83,0.29,-0.17,0.05,0.12,0.84,-0.28,-0.3,1.34,0.05,0.98,
CC(C)NC(=N)NC(=N)Nc1ccc(Cl)cc1 [Proguanil],12.3 ± 0.13,0,0.65,-1.12,1.07,-0.48,0.11,-0.81,-0.46,-0.27,-0.17,-0.3,-0.44,-0.55,-0.88,0.61,
Cc1cc(NS(=O)(=O)c2ccc(N)cc2)no1 [Sulfamethoxazole],12.4 ± 0.24,-0.28,0.51,0.5,-0.2,0.02,0.18,0.5,1.04,-0.58,-0.13,-0.02,-0.41,-0.16,-0.46,0.65,
O=C(O)CCC(=O)OC[C@@H](NC(=O)C(Cl)Cl)[C@H](O)c1ccc([N+](=O)[O-])cc1 [Chloramphenicol sodium succinate],12.13 ± 0.03,-0.62,0.71,2.27,-0.91,0.45,0.94,1.46,1.48,0.81,0.13,1.21,0.88,-1.04,0.42,-0.25,
Cc1cc(=O)n(-c2ccccc2)n1C [Antipyrine],12.6 ± 0.13,0.87,0.62,-0.59,-0.44,-0.69,-0.59,-0.85,-0.53,-0.18,-0.77,0.02,-0.47,-0.64,-1.04,-1.23,
CS(=O)(=O)c1ccc([C@@H](O)[C@@H](CO)NC(=O)C(Cl)Cl)cc1 [Thiamphenicol],12.41 ± 0.061,0.25,-0.68,0.13,0.59,0.67,-0.5,-0.52,-0.36,-0.85,-0.08,-0.6,-0.23,0.15,-0.3,0.81,
CSCC1CN(/N=C/c2ccc([N+](=O)[O-])o2)C(=O)O1 (centres undefined) [Nifuratel],13.05 ± 0.13,1.73,3.2,3.68,-7.52,-5.94,1.92,4.21,-1.21,2.19,-2.83,-2.95,1.35,-5.85,5.51,-7.21,
CC(C)(C)C(=O)OCOC(=O)[C@@H]1N2C(=O)[C@@H](/N=C/N3CCCCCC3)[C@H]2SC1(C)C [Pivmecillinam hydrochloride],12.3 ± 0.13,-0.55,-0.74,0.41,0.34,0.57,-0.25,0.29,-0.02,-0.52,-0.16,-0.28,,-0.03,0.1,-0.01,
CN[C@H](CC(C)C)C(=O)N[C@H]1C(=O)N[C@@H](CC(N)=O)C(=O)N[C@H]2C(=O)N[C@H]3C(=O)N[C@H](C(=O)N[C@H](C(=O)O)c4cc(O)cc(O)c4-c4cc3ccc4O)[C@H](O)c3ccc(c(Cl)c3)Oc3cc2cc(c3O[C@@H]2O[C@H](CO)[C@@H](O)[C@H](O)[C@H]2O[C@H]2C[C@](C)(N)[C@H](O)[C@H](C)O2)Oc2ccc(cc2Cl)[C@H]1O [Vancomycin HCl],12.1 ± 0.11,,0.48,-0.67,-0.35,0.18,0.33,-0.36,-0.51,0.73,0.51,-0.38,-0.53,,-0.1,0.58,
CC(C)[C@H]1CC[C@H](C(=O)N[C@H](Cc2ccccc2)C(=O)O)CC1 [Nateglinide],12.5 ± 0.12,,1.18,0.26,-0.59,0,,-0.02,-0.32,0.89,-0.11,1.15,0.69,0.06,0.66,0.38,0.32
CNCC[C@H](Oc1cccc2ccccc12)c1cccs1 [Duloxetine],12.3 ± 0.34,,0.27,-1.31,,-0.71,0.1,-1.33,-1.41,-0.37,0.24,-0.47,-0.23,-0.4,-0.81,-0.39,

# Reference: the supplement of paper PMC8975748
